# The whole screen tested about 5,500 compounds, of which about 2,000 (36%) were called active. Roughly 18% stayed inconclusive and do not appear here. This is one part of the list. Values without a mark were called inactive. Cut-off read from the data, not from the text of the source: active = normalized growth mostly below about 0.91 (no sharp cut-off); inconclusive = no clear call, values can overlap the other calls; inactive = mostly above about 0.92.
# Assay: chemical genetic growth profiling, strain panel (AID 1159580);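 note: tested at 20 µM; growth read once vehicle control cultures reached saturation at 30 °C; 1 = growth at the plate median or of vehicle wells; lower values mean less growth of the strain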
# Settings: growth OD
structure (smiles),measurement,setting,value
CC(=O)Nc1ccc(O)cc1,normalized growth,"S. cerevisiae deletion strains, locus YJR075W, strain HOC1, stronger effect = lower value",1.06
same,normalized growth,"S. cerevisiae deletion strains, locus YKL009W, strain mrt4, stronger effect = lower value",0.952
same,normalized growth,"S. cerevisiae deletion strains, locus YKL068W, stronger effect = lower value",0.936 (active)
same,normalized growth,"S. cerevisiae deletion strains, locus YKL085W, strain MDH1 (second series), stronger effect = lower value",0.943
same,normalized growth,"S. cerevisiae deletion strains, locus YKL085W, strain MDH1, stronger effect = lower value",0.943
same,normalized growth,"S. cerevisiae deletion strains, locus YKL160W, strain elf1, stronger effect = lower value",1.01
same,normalized growth,"S. cerevisiae deletion strains, locus YKR001C, strain vps1, stronger effect = lower value",0.982
same,normalized growth,"S. cerevisiae deletion strains, locus YKR026C, strain gcn3, stronger effect = lower value",1.02
same,normalized growth,"S. cerevisiae deletion strains, locus YKR091W, strain srl3, stronger effect = lower value",1.01
same,normalized growth,"S. cerevisiae deletion strains, locus YLL001W, strain dnm1, stronger effect = lower value",0.998
same,normalized growth,"S. cerevisiae deletion strains, locus YLL026W, stronger effect = lower value",1.02
same,normalized growth,"S. cerevisiae deletion strains, locus YLL041C, strain sdh2, stronger effect = lower value",1.01
same,normalized growth,"S. cerevisiae deletion strains, locus YLR027C, strain aat2, stronger effect = lower value",1.01
same,normalized growth,"S. cerevisiae deletion strains, locus YLR039C, strain RIC1, stronger effect = lower value",0.742
same,normalized growth,"S. cerevisiae deletion strains, locus YLR058C, strain SHM2, stronger effect = lower value",0.984
same,normalized growth,"S. cerevisiae deletion strains, locus YLR102C, strain apc9, stronger effect = lower value",0.986
same,normalized growth,"S. cerevisiae deletion strains, locus YLR113W, strain HOG1, stronger effect = lower value",0.974
same,normalized growth,"S. cerevisiae deletion strains, locus YLR221C, strain rsa3, stronger effect = lower value",0.989
same,normalized growth,"S. cerevisiae deletion strains, locus YLR258W, strain gsy2, stronger effect = lower value",1.02
same,normalized growth,"S. cerevisiae deletion strains, locus YLR262C, strain YPT6 (second series), stronger effect = lower value",1.04
same,normalized growth,"S. cerevisiae deletion strains, locus YLR262C, strain YPT6, stronger effect = lower value",0.772
same,normalized growth,"S. cerevisiae deletion strains, locus YLR268W, strain sec22, stronger effect = lower value",0.978
same,normalized growth,"S. cerevisiae deletion strains, locus YLR320W, strain mms22, stronger effect = lower value",1.01
same,normalized growth,"S. cerevisiae deletion strains, locus YLR330W, strain CHS5, stronger effect = lower value",0.986
same,normalized growth,"S. cerevisiae deletion strains, locus YLR342W, strain FKS1 (second series), stronger effect = lower value",1.05
same,normalized growth,"S. cerevisiae deletion strains, locus YLR342W, strain FKS1, stronger effect = lower value",1.03
same,normalized growth,"S. cerevisiae deletion strains, locus YLR357W, strain rsc2, stronger effect = lower value",1.02
same,normalized growth,"S. cerevisiae deletion strains, locus YLR370C, strain arc18, stronger effect = lower value",1.01
same,normalized growth,"S. cerevisiae deletion strains, locus YLR371W, strain rom2, stronger effect = lower value",0.999
same,normalized growth,"S. cerevisiae deletion strains, locus YLR384C, strain iki3, stronger effect = lower value",1.01
same,normalized growth,"S. cerevisiae deletion strains, locus YLR418C, strain cdc73, stronger effect = lower value",1.08
same,normalized growth,"S. cerevisiae deletion strains, locus YML016C, strain PPZ1, stronger effect = lower value",0.975
same,normalized growth,"S. cerevisiae deletion strains, locus YML032C, strain rad52, stronger effect = lower value",0.971
same,normalized growth,"S. cerevisiae deletion strains, locus YML120C, strain ndi1, stronger effect = lower value",1.02
same,normalized growth,"S. cerevisiae deletion strains, locus YML124C, strain tub3, stronger effect = lower value",0.972
same,normalized growth,"S. cerevisiae deletion strains, locus YMR058W, strain fet3, stronger effect = lower value",1.03
same,normalized growth,"S. cerevisiae deletion strains, locus YMR078C, strain ctf18, stronger effect = lower value",0.986
same,normalized growth,"S. cerevisiae deletion strains, locus YMR125W, strain sto1, stronger effect = lower value",1.01
same,normalized growth,"S. cerevisiae deletion strains, locus YMR129W, stronger effect = lower value",1.01
same,normalized growth,"S. cerevisiae deletion strains, locus YMR205C, strain PFK2, stronger effect = lower value",1.02
same,normalized growth,"S. cerevisiae deletion strains, locus YMR223W, strain ubp8, stronger effect = lower value",0.98
same,normalized growth,"S. cerevisiae deletion strains, locus YMR231W, strain pep5, stronger effect = lower value",1.03
same,normalized growth,"S. cerevisiae deletion strains, locus YMR307W, strain GAS1, stronger effect = lower value",0.876
same,normalized growth,"S. cerevisiae deletion strains, locus YNL067W, strain RPL9B, stronger effect = lower value",1.04
same,normalized growth,"S. cerevisiae deletion strains, locus YNL071W, strain lat1, stronger effect = lower value",1.02
same,normalized growth,"S. cerevisiae deletion strains, locus YNL153C, strain GIM3, stronger effect = lower value",0.998
same,normalized growth,"S. cerevisiae deletion strains, locus YNL183C, strain NPR1, stronger effect = lower value",0.955
same,normalized growth,"S. cerevisiae deletion strains, locus YNL209W, strain ssb2, stronger effect = lower value",1.02
same,normalized growth,"S. cerevisiae deletion strains, locus YNL233W, strain BNI4, stronger effect = lower value",1.03
same,normalized growth,"S. cerevisiae deletion strains, locus YNL248C, strain rpa49, stronger effect = lower value",0.998
same,normalized growth,"S. cerevisiae deletion strains, locus YNL250W, strain rad50, stronger effect = lower value",0.937
same,normalized growth,"S. cerevisiae deletion strains, locus YNL271C, strain bni1, stronger effect = lower value",0.936
same,normalized growth,"S. cerevisiae deletion strains, locus YNL298W, strain CLA4, stronger effect = lower value",0.897 (active)
same,normalized growth,"S. cerevisiae deletion strains, locus YNL307C, strain MCK1, stronger effect = lower value",1.01
same,normalized growth,"S. cerevisiae deletion strains, locus YNL322C, strain KRE1 (second series), stronger effect = lower value",1.02
same,normalized growth,"S. cerevisiae deletion strains, locus YNR049C, strain mso1, stronger effect = lower value",1.03
same,normalized growth,"S. cerevisiae deletion strains, locus YNR052C, strain pop2, stronger effect = lower value",0.974
same,normalized growth,"S. cerevisiae deletion strains, locus YOL006C, strain TOP1, stronger effect = lower value",1.14
same,normalized growth,"S. cerevisiae deletion strains, locus YOL012C, strain htz1",0.778
same,normalized growth,"S. cerevisiae deletion strains, locus YOL147C, strain pex11, stronger effect = lower value",0.98
same,normalized growth,"S. cerevisiae deletion strains, locus YOR001W, strain rrp6, stronger effect = lower value",1.01
same,normalized growth,"S. cerevisiae deletion strains, locus YOR061W, strain CKA2, stronger effect = lower value",0.972
same,normalized growth,"S. cerevisiae deletion strains, locus YOR069W, strain VPS5, stronger effect = lower value",0.984
same,normalized growth,"S. cerevisiae deletion strains, locus YOR070C, strain gyp1, stronger effect = lower value",1.01
same,normalized growth,"S. cerevisiae deletion strains, locus YOR080W, strain dia2, stronger effect = lower value",1.03
same,normalized growth,"S. cerevisiae deletion strains, locus YOR083W, strain WHI5, stronger effect = lower value",0.988
same,normalized growth,"S. cerevisiae deletion strains, locus YOR106W, strain vam3, stronger effect = lower value",1.01
same,normalized growth,"S. cerevisiae deletion strains, locus YOR136W, strain idh2, stronger effect = lower value",1.01
same,normalized growth,"S. cerevisiae deletion strains, locus YOR144C, strain elg1, stronger effect = lower value",0.968
same,normalized growth,"S. cerevisiae deletion strains, locus YOR184W, strain ser1, stronger effect = lower value",0.998
same,normalized growth,"S. cerevisiae deletion strains, locus YOR231W, strain MKK1, stronger effect = lower value",0.997
same,normalized growth,"S. cerevisiae deletion strains, locus YOR265W, strain rbl2, stronger effect = lower value",1.02
same,normalized growth,"S. cerevisiae deletion strains, locus YOR270C, strain vph1, stronger effect = lower value",1.02
same,normalized growth,"S. cerevisiae deletion strains, locus YOR290C, strain snf2, stronger effect = lower value",1
same,normalized growth,"S. cerevisiae deletion strains, locus YOR316C, strain cot1, stronger effect = lower value",0.982
same,normalized growth,"S. cerevisiae deletion strains, locus YPL051W, strain arl3, stronger effect = lower value",1.01
same,normalized growth,"S. cerevisiae deletion strains, locus YPL055C, strain LGE1, stronger effect = lower value",1
same,normalized growth,"S. cerevisiae deletion strains, locus YPL078C, strain atp4, stronger effect = lower value",1.01
same,normalized growth,"S. cerevisiae deletion strains, locus YPL106C, strain sse1, stronger effect = lower value",1.02
same,normalized growth,"S. cerevisiae deletion strains, locus YPL240C, strain hsp82, stronger effect = lower value",1.02
same,normalized growth,"S. cerevisiae deletion strains, locus YPL241C, strain CIN2, stronger effect = lower value",0.981
same,normalized growth,"S. cerevisiae deletion strains, locus YPL256C, strain CLN2, stronger effect = lower value",0.982
same,normalized growth,"S. cerevisiae deletion strains, locus YPR119W, strain clb2, stronger effect = lower value",0.973
same,normalized growth,"S. cerevisiae deletion strains, locus YPR141C, strain kar3, stronger effect = lower value",0.911 (active)
same,normalized growth,"S. cerevisiae deletion strains, locus YPR163C, strain tif3, stronger effect = lower value",0.992
same,normalized growth,"S. cerevisiae deletion strains, locus YPR167C, strain met16, stronger effect = lower value",0.972
same,normalized growth,"S. cerevisiae deletion strains, strain wtn01, stronger effect = lower value",0.967
same,normalized growth,"S. cerevisiae strains, strain wild type, stronger effect = lower value",0.953

# From PubChem BioAssay AID1159580 (chemical genetic matrix, 2015)
